{"source": "PubChem BioAssay AID504333", "about": "(National Center for Advancing Translational Sciences (NCATS), 2011)", "note": "Among all 360,000 compounds or so, about 16,000 (4.4%) were called active. Not shown: some 9% with an inconclusive outcome. Calls follow the shape of the dose curve; as a rule, active = well fitted inhibition curve with a large enough effect; inconclusive = small, poorly fitted or top-dose-only effect; inactive = no such curve, though single readings can be large or run the other way. This excerpt belongs to a sample that is enriched for actives. % is scaled to controls: 0 for no effect and ±100 for the full control effect; potency is read from the fitted curve at half-maximal effect."}
{"target": "Bromodomain adjacent to zinc finger domain protein 2B (Homo sapiens) (UniProt Q9UIF8)", "sequence (Q9UIF8 whole entry, looked up, the tested form may be a part)": "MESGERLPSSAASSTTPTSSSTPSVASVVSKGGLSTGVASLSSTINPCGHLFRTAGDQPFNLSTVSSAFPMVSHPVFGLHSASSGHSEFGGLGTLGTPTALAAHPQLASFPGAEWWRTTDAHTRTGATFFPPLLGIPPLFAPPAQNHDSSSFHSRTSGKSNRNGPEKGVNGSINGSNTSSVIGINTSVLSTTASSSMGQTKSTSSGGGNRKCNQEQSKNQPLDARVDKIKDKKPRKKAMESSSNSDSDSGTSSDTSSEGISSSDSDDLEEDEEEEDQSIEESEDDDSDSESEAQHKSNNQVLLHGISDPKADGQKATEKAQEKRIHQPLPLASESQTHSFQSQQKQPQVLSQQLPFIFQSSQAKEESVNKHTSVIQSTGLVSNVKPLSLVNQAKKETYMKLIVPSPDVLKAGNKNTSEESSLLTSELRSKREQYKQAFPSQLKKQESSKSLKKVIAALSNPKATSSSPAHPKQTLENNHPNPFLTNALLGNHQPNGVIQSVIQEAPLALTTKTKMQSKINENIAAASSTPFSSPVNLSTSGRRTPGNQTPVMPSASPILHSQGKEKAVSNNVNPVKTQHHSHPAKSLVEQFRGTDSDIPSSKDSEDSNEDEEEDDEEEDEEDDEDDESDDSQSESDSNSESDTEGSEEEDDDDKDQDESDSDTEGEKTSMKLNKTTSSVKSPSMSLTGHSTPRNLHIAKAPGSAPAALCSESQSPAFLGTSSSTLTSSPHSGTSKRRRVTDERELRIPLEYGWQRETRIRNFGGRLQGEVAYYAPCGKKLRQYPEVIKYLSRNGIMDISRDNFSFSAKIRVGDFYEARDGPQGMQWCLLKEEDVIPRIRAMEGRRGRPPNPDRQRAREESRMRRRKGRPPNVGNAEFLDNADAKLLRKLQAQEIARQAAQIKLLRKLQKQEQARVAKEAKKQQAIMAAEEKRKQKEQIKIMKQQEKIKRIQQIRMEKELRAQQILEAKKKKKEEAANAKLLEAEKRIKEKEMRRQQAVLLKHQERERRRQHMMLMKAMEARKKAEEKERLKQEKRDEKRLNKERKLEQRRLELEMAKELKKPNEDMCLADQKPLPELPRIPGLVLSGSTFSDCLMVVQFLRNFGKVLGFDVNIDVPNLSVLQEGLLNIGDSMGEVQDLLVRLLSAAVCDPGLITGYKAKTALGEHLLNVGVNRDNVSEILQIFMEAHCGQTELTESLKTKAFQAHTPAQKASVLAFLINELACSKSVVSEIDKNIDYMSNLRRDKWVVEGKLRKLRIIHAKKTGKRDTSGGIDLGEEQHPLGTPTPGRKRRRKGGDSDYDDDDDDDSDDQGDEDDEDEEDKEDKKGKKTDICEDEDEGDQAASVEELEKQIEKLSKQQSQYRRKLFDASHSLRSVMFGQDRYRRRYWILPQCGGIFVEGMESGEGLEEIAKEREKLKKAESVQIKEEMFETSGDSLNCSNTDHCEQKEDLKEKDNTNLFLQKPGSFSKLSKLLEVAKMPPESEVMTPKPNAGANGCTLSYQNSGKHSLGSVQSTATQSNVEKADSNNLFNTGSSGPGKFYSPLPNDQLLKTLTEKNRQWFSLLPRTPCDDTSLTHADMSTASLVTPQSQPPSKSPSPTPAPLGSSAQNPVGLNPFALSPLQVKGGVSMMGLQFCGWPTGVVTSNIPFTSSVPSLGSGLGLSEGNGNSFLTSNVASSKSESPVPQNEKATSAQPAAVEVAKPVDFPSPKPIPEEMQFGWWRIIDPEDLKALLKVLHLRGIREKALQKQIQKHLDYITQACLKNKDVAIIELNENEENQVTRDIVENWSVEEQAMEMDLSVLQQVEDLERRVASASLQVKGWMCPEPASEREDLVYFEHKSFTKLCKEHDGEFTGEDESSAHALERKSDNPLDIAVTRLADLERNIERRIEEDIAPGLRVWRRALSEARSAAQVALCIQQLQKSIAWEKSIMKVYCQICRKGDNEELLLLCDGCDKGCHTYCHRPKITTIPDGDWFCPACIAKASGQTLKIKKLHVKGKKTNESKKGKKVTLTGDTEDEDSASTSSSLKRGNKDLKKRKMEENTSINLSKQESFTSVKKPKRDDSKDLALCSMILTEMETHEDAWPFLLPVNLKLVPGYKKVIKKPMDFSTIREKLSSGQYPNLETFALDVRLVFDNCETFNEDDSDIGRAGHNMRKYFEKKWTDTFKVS", "test": "qHTS Assay for Inhibitors of BAZ2B; also: nearly all actives have a fitted effect of over 60% in size", "details": "AlphaScreen BAZ2B-H3K14Ac peptide displacement; series mostly up to 114 µM; activity change, negative = inhibition: at the top concentration", "procedure,_shortened": "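Multi-concentration screen (max 110 uM) measuring displacement of acetylated histone H3 peptide from BAZ2B by AlphaScreen, using 50 nM protein, 50 nM peptide and 10 ug/mL streptavidin donor plus Ni-chelate acceptor beads.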"}
{"compound": "O=C(Nc1ccc2nc(SCC(=O)N3CCCc4ccccc43)sc2c1)c1ccc(F)cc1", "activity change, negative = inhibition": "-4.11% (inactive)"}
{"compound": "CC1CC(c2ccccc2)n2nc(NC(=O)c3cccs3)nc2N1", "note": "(centres undefined)", "Potency": "79.4 µM (active)"}
{"compound": "COc1cc(OC)cc(C(=O)Nc2c(C(=O)Nc3ccc(F)cc3)oc3ccccc23)c1", "activity change, negative = inhibition": "-0.325% (inactive)"}
{"compound": "CCN(C(=O)CN1C(=O)/C(=C/c2ccc(F)cc2)SC1=S)C1CCS(=O)(=O)C1", "note": "(centres undefined)", "activity change, negative = inhibition": "-37.8% (inactive)"}
{"compound": "COc1ccc(NC(=O)CSc2nc3ccccc3n2CC(=O)N2CCCCC2C)cc1", "note": "(centres undefined)", "activity change, negative = inhibition": "-14.8% (inactive)"}
{"compound": "COc1cccc(-c2nnc(SCC(=O)N3CCC(C)CC3)o2)c1", "activity change, negative = inhibition": "2.96% (inactive)"}
{"compound": "CCOc1ccc(/C=C2\\SC(=S)N(NC(=O)c3ccncc3)C2=O)cc1OC", "activity change, negative = inhibition": "-34.1% (inactive)"}
{"compound": "COc1cc(/C=N/NC(=O)c2cc(C)n(-c3ccc(F)cc3)c2C)cc(OC)c1O", "activity change, negative = inhibition": "-35.5% (inactive)"}
{"compound": "CC(C)(C)NC(=O)COC(=O)c1cc(Cl)ccc1[N+](=O)[O-]", "activity change, negative = inhibition": "-36.3% (inactive)"}
{"compound": "COc1ccccc1NC(=O)c1sc2nc(C)c(C(=O)Nc3ccc(Cl)cc3)c(-c3ccc(Br)cc3)c2c1N", "activity change, negative = inhibition": "-20.6% (inactive)"}
{"compound": "Cc1nn(-c2ccccc2)c(-n2cccc2)c1C(=O)O", "activity change, negative = inhibition": "3.55% (inactive)"}
{"compound": "COc1ccc(N2CCN(C(=O)/C(C#N)=C/c3ccccc3)CC2)cc1", "Potency": "50.1 µM (active)"}
{"compound": "COc1cccc(NC(=O)c2ccc3c(SCC(=O)O)c4c(nc3c2)CCCC4)c1", "activity change, negative = inhibition": "-23.9% (inactive)"}
{"compound": "COc1ccc(OCCn2ccnc2C)cc1", "Potency": "56.2 µM (active)"}
{"compound": "Cc1ccc(Cl)cc1N(C)C(=O)Cn1nc(Cc2cccnc2)c2ccccc2c1=O", "activity change, negative = inhibition": "-25.1% (inactive)"}
{"compound": "O=c1c2c3c(sc2n(CCN2CCCC2)c(=O)n1Cc1ccccc1)CCCCC3", "Potency": "89.1 µM (active)"}
{"compound": "CCc1ccc(NC(=O)c2nn(-c3ccc(C)cc3)c(=O)n(C)c2=O)cc1", "activity change, negative = inhibition": "-15.6% (inactive)"}
{"compound": "Cc1ccc(OCC(=O)Nc2ccc(N3CCN(C(=O)c4ccco4)CC3)cc2)c(C)c1", "Potency": "31.6 µM (active)"}
{"compound": "O=C(CNC(=O)C1COc2ccccc2O1)N/N=C/c1cc(Br)c(O)c(Br)c1", "note": "(centres undefined)", "activity change, negative = inhibition": "-26.2% (inactive)"}
{"compound": "O=C(NCCc1ccccc1)c1cnc2sc(N3CCCC3)nn2c1=O", "activity change, negative = inhibition": "-19.6% (inactive)"}
{"compound": "O=C(CN1CCCCCC1)Nc1ccc(Br)cc1Br", "activity change, negative = inhibition": "18.9% (inactive)"}
{"compound": "COc1ccc(CCNC(=O)Cn2c(=O)cc(C(F)(F)F)c3c(C)nn(C)c32)c(OC)c1", "activity change, negative = inhibition": "2.29% (inactive)"}
{"compound": "O=[N+]([O-])c1ccc(Oc2ccc(F)cc2Br)c2ccncc12", "Potency": "31.6 µM (active)"}
{"compound": "CC(O)c1ccc(OCCN(C)c2ccccn2)cc1", "note": "(centres undefined)", "activity change, negative = inhibition": "0.0135% (inactive)"}
{"compound": "CC1(C(=O)NCCc2c[nH]c3ccccc23)C=CC2(CCCCC2)N1C(=O)c1ccccc1", "note": "(centres undefined)", "activity change, negative = inhibition": "-37.5% (inactive)"}
{"compound": "CC1=CC(C)(C)N(C(=O)CSc2nnc(-c3ccccc3)o2)c2ccc(C)cc21", "activity change, negative = inhibition": "-12.4% (inactive)"}
{"compound": "CCOC(=O)c1cc(-c2ccccc2)n(-c2cccc(C(=O)Nc3cc(OC)cc(OC)c3)c2)c1C", "activity change, negative = inhibition": "-27.3% (inactive)"}
{"compound": "Cc1c(C)n(Cc2ccc(Cl)cc2)c2ccc(C(=O)NCCCN3CCOCC3)cc12", "Potency": "39.8 µM (active)"}
{"compound": "CC1=CC(C)(C)Nc2ccc(OC(=O)C(Cc3ccccc3)N3C(=O)C4CCCCC4C3=O)cc21", "note": "(centres undefined)", "activity change, negative = inhibition": "-37.8% (inactive)"}
{"compound": "O=C(CCn1ccc([N+](=O)[O-])n1)Nc1nccs1", "activity change, negative = inhibition": "-7.33% (inactive)"}
{"compound": "Cc1cccc(CSc2nc3ccncc3n2Cc2ccc(C(=O)O)cc2)c1", "activity change, negative = inhibition": "-4.88% (inactive)"}
{"compound": "COc1ccccc1CNC(=O)CCCCn1c(=O)c2ccccc2n(CC(=O)Nc2cc(Cl)ccc2C)c1=O", "activity change, negative = inhibition": "1.31% (inactive)"}
{"compound": "O=C(O)c1ccc(N/N=C/c2cn(-c3ccccc3)nc2-c2cccs2)cc1", "Potency": "79.4 µM (active)"}
{"compound": "COc1ccc(N2CCN(C3CCCCC3NS(=O)(=O)c3ccccc3)CC2)cc1", "note": "(centres undefined)", "Potency": "17.8 µM (active)"}
{"compound": "COc1ccccc1CCNC(=O)c1cccn1-c1nnc(N2CCCCC2)s1", "activity change, negative = inhibition": "-16.4% (inactive)"}
{"compound": "O=C(NCC(c1ccc(Cl)cc1)N1CCOCC1)c1ccccc1F", "note": "(centres undefined)", "activity change, negative = inhibition": "-29.4% (inactive)"}
{"compound": "Cn1nnnc1SCCCNCc1cccc(OCc2ccc(Cl)cc2)c1", "activity change, negative = inhibition": "-10.3% (inactive)"}
{"compound": "COc1ccc(N2CCN(c3cc(C)nc4nncn34)CC2)cc1", "activity change, negative = inhibition": "-3.48% (inactive)"}
{"compound": "O=S(=O)(NCc1ccco1)c1cnc(Cl)c(Cl)c1", "activity change, negative = inhibition": "1.63% (inactive)"}
{"compound": "O=C(CSc1oc(-c2ccco2)nc1S(=O)(=O)c1ccc(Cl)cc1)c1ccccc1", "activity change, negative = inhibition": "15.2% (inactive)"}
{"compound": "Cc1cc(C)cc(NC(=S)NCCc2c[nH]c3ccccc23)c1", "Potency": "28.2 µM (active)"}
{"compound": "Cc1ccc(S(=O)(=O)c2nc(-c3ccco3)oc2SCC(=O)Nc2ccc(F)cc2)cc1", "activity change, negative = inhibition": "-0.883% (inactive)"}
{"compound": "CCc1ccc2nc(N(CCCN(C)C)C(=O)c3ccc4c(c3)OCCO4)sc2c1", "activity change, negative = inhibition": "5.24% (inactive)"}
{"compound": "Cc1ccc(C)c(N2CCN(S(=O)(=O)c3ccc4c(c3)C(C(C)C)C(=O)N4)CC2)c1", "note": "(centres undefined)", "activity change, negative = inhibition": "-11.9% [at 57.1 µM] (inactive)"}
{"compound": "C=CCNc1scc(-c2ccccc2)[n+]1CC=C", "Potency": "10 µM (active)"}
{"compound": "COc1cccc(CC(=O)Nc2ccc(-c3csc(C)n3)cc2)c1", "activity change, negative = inhibition": "-13.6% (inactive)"}
{"compound": "O=C(Nc1ccccc1)O/N=C1\\CCCCC1c1ccc([N+](=O)[O-])cc1[N+](=O)[O-]", "note": "(centres undefined)", "activity change, negative = inhibition": "-10.1% (inactive)"}
{"compound": "NC(=O)C1CCN(C(=O)c2cccc(NC(=O)c3nsc4ccccc34)c2)CC1", "activity change, negative = inhibition": "4.68% (inactive)"}
{"compound": "CC1CCCCN1CC(=O)N1CCCc2c1c(=O)oc1ccc(OCc3ccccc3)cc21", "note": "(centres undefined)", "activity change, negative = inhibition": "-34% (inactive)"}
{"compound": "CCCCN1CC(c2nc3ccccc3n2CCCCOc2ccc(C)cc2C)CC1=O", "note": "(centres undefined)", "activity change, negative = inhibition": "0.797% (inactive)"}
{"compound": "OCCN1CCN(C(=S)c2ccc(-c3ccccc3)cc2)CC1", "activity change, negative = inhibition": "-7.79% (inactive)"}
{"compound": "COc1ccc(N2CCC(CNC(=S)Nc3c(C)cccc3C)C2)cc1", "note": "(centres undefined)", "Potency": "39.8 µM (active)"}
{"compound": "Cc1cc(C)cc(OCC(=O)Nc2nc(-c3ccc(F)cc3)ns2)c1", "activity change, negative = inhibition": "-2.4% (inactive)"}
{"compound": "O=C(COc1ccc(Cl)cc1)Nc1ccc2c(c1)OCO2", "activity change, negative = inhibition": "3.44% (inactive)"}
{"compound": "COc1cccc(NC(=O)C(=O)NCC(c2ccc3c(c2)OCO3)N2CCN(C)CC2)c1", "note": "(centres undefined)", "activity change, negative = inhibition": "3.37% (inactive)"}
{"compound": "CCc1cccc(NC(=O)Cn2nc(CC)n3c(cc4cc(C)ccc43)c2=O)c1", "activity change, negative = inhibition": "6.38% (inactive)"}
{"compound": "Cc1c(C(=O)c2cccc([N+](=O)[O-])c2)c2ccccn2c1CCC#N", "Potency": "50.1 µM (active)"}
{"compound": "Cc1ccc(NC(=O)CSc2cccc3cccnc23)c(C)c1", "activity change, negative = inhibition": "-21.6% (inactive)"}
{"compound": "CC(C)(C)OC(=O)NNc1c2ccccc2nc2ccccc12", "activity change, negative = inhibition": "-38.3% (inactive)"}
{"compound": "O=C(Nc1ccc(-c2nc3cc(NC(=O)c4ccccc4Cl)ccc3o2)cc1)c1ccccc1Cl", "activity change, negative = inhibition": "10.3% (inactive)"}
{"compound": "CCOC(=O)C(Cc1ccc(N)cc1)N1C(=O)c2ccccc2C1=O", "note": "(centres undefined)", "activity change, negative = inhibition": "-37.5% (inactive)"}
{"compound": "CCOC(=O)C1C(c2ccc(Cl)cc2)NC(=S)NC1(O)C(F)(F)F", "note": "(centres undefined)", "activity change, negative = inhibition": "12.4% (inactive)"}
{"compound": "COc1ccccc1Nc1nc(N)nc(CSC(=S)N2CCOCC2)n1", "activity change, negative = inhibition": "-23.7% (inactive)"}
{"compound": "Oc1ccc(N=Nc2nccs2)c(O)c1", "Potency": "25.1 µM (active)"}
